# From PubChem BioAssay (NCI)
# About 83,000 compounds went through this panel and 20% of them were active in at least one assay; those are over-represented in the sample as a whole.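 Plates (96-well) were seeded with cells, treated with compound at one concentration, and incubated for 48 hours before percent growth was determined.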 Activity calls are given as the source filed them. The calls were made as follows: active = growth percent below 10; inactive = the rest.
# Test system: HOP-92 NSCLC
# Assay: NCI-60 one-dose screen, 48 h (100 = growth as untreated, 0 = no growth, -100 = all killed)
# Conditions: 10 µM unless noted
row,Compound,growth
1,COc1ccc(-c2nc(SCC(C)C)nc(N/N=C\c3cccc([N+](=O)[O-])c3)c2C#N)cc1,16.2% (inactive)
2,Cc1cc(F)cc(NS(=O)(=O)c2ccc(-c3cnc(C4CC4)o3)cc2)c1,35.6% (inactive)
3,C/C(=N\NC(=O)CSc1nc2sc3c(c2c(=O)n1-c1ccccc1)CCC(C)C3)c1ccc(Cl)cc1 (stereo not given),-1.5% (active)
4,COc1ccc(NC(=O)[C@H](C)N)cc1C(=O)Nc1cccc(-c2cc(=O)c3c(OC)c(OC)c(OC)cc3o2)c1,-4.58% (active)
5,CC[C@H](C)[C@H]1NC(=O)[C@@H]([C@H](O)C(C)C)NC(=O)[C@@H](C)N(C)C(=O)[C@H](C)N(C)C(=O)[C@H](CC(C)C)NC(=O)[C@H](CC(C)C)N(C)C(=O)[C@H](C)N(C)C1=O,-3.54% (active)
6,IP(CCCSc1n(Cc2ccc3ccccc3c2)c(-c2ccccc2)c(-c2ccccc2)[n+]1Cc1ccc2ccccc2c1)(c1ccccc1)(c1ccccc1)c1ccccc1,-1.48% (active)
7,N/C(=N\OC(=O)CSc1nc2ccccc2s1)c1ccc(Cl)cc1,98% (inactive)
8,CC(=O)NC(C)(C)C(=O)N[C@@H](C)C(=O)NC(C)(C)C(=O)N[C@@H](C)C(=O)NC(C)(C)C(=O)N[C@@H](C)C(=O)N[C@@H](CCC(N)=O)C(=O)NC(C)(C)C(=O)N[C@H](C(=O)NC(C)(C)C(=O)NCC(=O)N[C@@H](CC(C)C)C(=O)NC(C)(C)C(=O)N1CCC[C@H]1C(=O)N[C@H](C(=O)NC(C)(C)C(=O)NC(C)(C)C(=O)N[C@@H](CCC(N)=O)C(=O)N[C@@H](CCC(N)=O)C(=O)N[C@H](CO)CC1CCCCC1)C(C)C)C(C)C,-13.3% [5 µM] (active)
9,CCOC(=O)C1=C(C)Nc2nnc(Nc3ccccc3)n2C1c1ccccc1 (stereo not given),82.4% (inactive)
10,COc1cc(OC)c(S(N)(=O)=O)cc1C(=O)/C=C/c1ccccc1,2.22% (active)
11,CCOC(=O)/C(F)=C/C1CC1C1CCCCC1 (stereo not given),83.1% (inactive)

# Test system: NCI-H522 lung
# Assay: as above
# Conditions: 10 µM unless noted
row,Compound,growth
1,CC(=O)Oc1ccc(CCN2C(=O)CSC2=S)cc1,61.7% (inactive)
2,COc1cc(/C=N/n2cnc3oc(-c4ccccc4)cc3c2=N)cc(CN2CCOCC2)c1O,61.1% (inactive)
3,CCOC(=O)/C=c1\sc2n(c1=O)C1C(NN=2)N(CC)C(=O)N1CC (stereo not given),33.3% (inactive)
4,CN(C)c1ccc(/C=N/Nc2nc(N/N=C/c3ccc(N(C)C)cc3)nc(N3CCOCC3)n2)cc1,98.9% (inactive)
5,COc1cc2oc(-c3cccc(NC(=O)c4cc(NC(=O)[C@H](C)NC(=O)OC(C)(C)C)ccc4C)c3)cc(=O)c2c(OC)c1OC,72.2% (inactive)
6,CN1CCN(Cc2ccc(NC(=O)c3cncc(C#Cc4cnc5ccc(NC6CCOCC6)nn45)c3)cc2C(F)(F)F)CC1,-68.5% (active)
7,O=C(Nc1ccc(Cl)cc1)Nc1nc2ccc([N+](=O)[O-])cc2s1,-21.3% (active)
8,CCCCCCNC(=O)Oc1ccc(/C(=C(/C)c2ccc(OC)cc2)c2ccc(OCCN3CCCC3)cc2)cc1,92.2% (inactive)
9,O=c1c2ccccc2nc(COc2ccccc2)n1/N=C/C=C/c1ccccc1,81.4% (inactive)
10,CCCCCc1ccc(S(=O)(=O)N(C(C)=O)c2cccc(-c3csc(N(CCN4CCN(C)CC4)C(C)=O)n3)c2)cc1,69.8% (inactive)
11,O=C(NNc1nc2cc(F)c(F)cc2n2cccc12)c1ccncn1,2.02% (active)
12,O=C(CCCCCCN1CC(=O)N2[C@@H](c3cccc(Cl)c3)c3[nH]c4ccccc4c3C[C@H]2C1=O)NO,19.2% (inactive)
13,O=C(/C=C/c1cn(-c2ccccc2)nc1-c1ccc(Cl)cc1)c1cc2ccccc2oc1=O,71% (inactive)
14,COc1cc(/C=C/C(=O)c2ccc(NC(=O)COc3cccc4cccnc34)cc2)cc(OC)c1OC,80.4% (inactive)
15,O=C(Nc1cccc(Cl)c1)Nc1nc2ccc([N+](=O)[O-])cc2s1,2.99% (active)
16,O=C(NNc1nc2cc(F)cc(F)c2n2cccc12)c1ccncn1,-12.4% (active)
17,C[C@H]1[C@H](C)CC[C@]2(COC(=O)c3cccnc3)CC[C@]3(C)C(=CC[C@@H]4[C@@]5(C)CCCNC(C)(C)[C@@H]5CC[C@]43C)[C@H]12,82.9% (inactive)
18,CN1CCN(c2ccc(NC(=O)Nc3ccc4c(ccn4-c4cccc(C(N)=O)n4)c3)cc2C(F)(F)F)CC1,71.6% (inactive)
19,COc1ccc(OC)c([C@H]2c3[nH]c4ccccc4c3C[C@H]3C(=O)N(CCCCCCC(=O)NO)CC(=O)N23)c1,69.2% (inactive)
20,CS(=O)c1nccc(-c2c(-c3ccc(F)c(OCc4ccccc4)c3)nc3sccn23)n1 (stereo not given),31.6% (inactive)

row,Compound,growth
1,CC(=O)NC(C)(C)C(=O)N1CCC[C@H]1C(=O)NC(C)(C)C(=O)N[C@@H](C)C(=O)NC(C)(C)C(=O)N[C@@H](C)C(=O)N[C@@H](CCC(N)=O)C(=O)NC(C)(C)C(=O)N[C@H](C(=O)NC(C)(C)C(=O)NCC(=O)N[C@@H](CC(C)C)C(=O)NC(C)(C)C(=O)N1CCC[C@H]1C(=O)N[C@H](C(=O)NC(C)(C)C(=O)NC(C)(C)C(=O)N[C@@H](CCC(N)=O)C(=O)N[C@@H](CCC(N)=O)C(=O)N[C@H](CO)Cc1ccccc1)C(C)C)C(C)C,48% [4.25 µM] (inactive)
2,C=C(C)[C@@H]1CC[C@]2(C(=O)NCCCN(CCC#N)CCC#N)CC[C@]3(C)[C@H](CC[C@@H]4[C@@]5(C)CCC(=O)C(C)(C)[C@@H]5CC[C@]43C)[C@@H]12,91.6% (inactive)
3,O=C(CN1C(=O)S/C(=C\c2ccccc2)C1=O)Nc1ccc(C(=O)/C=C/c2cc3ccccc3nc2Cl)cc1,73.3% (inactive)
4,N#Cc1c(-c2cccs2)cc(-c2cnccn2)nc1SCC(=O)NNC(=S)Nc1ccc(F)cc1,95.5% (inactive)
5,CN1CCN(c2nc(-c3cnc4ccccc4n3)cc3ccccc23)CC1,86.9% (inactive)
6,Cc1cc(O)c(=O)cc2c1C[C@H]1CC(C)(C)/C=C/C[C@]3(C)Oc4cc(=O)c(O)cc(C)c4C[C@H]3C[C@H](O)[C@@]1(C)O2,-26.9% (active)
7,CC(C)=CCC[C@](C)(O)[C@H]1CC[C@]2(C)[C@@H]1CC[C@@H]1[C@@]3(C)CCC(NC(=O)c4ccccc4C(=O)O)C(C)(C)[C@@H]3CC[C@]12C (stereo not given in full),95.3% (inactive)
8,CN1CCN(c2ccc3c(C(N)=O)c(NC(=O)c4ccc(C(C)(C)C)cc4)sc3c2)CC1,103% (inactive)
9,COc1ccc(-c2nc(SCC(C)C)nc(N/N=C\c3cccc([N+](=O)[O-])c3)c2C#N)cc1,59.4% (inactive)
10,Cc1cc(F)cc(NS(=O)(=O)c2ccc(-c3cnc(C4CC4)o3)cc2)c1,8.89% (active)
11,C/C(=N\NC(=O)CSc1nc2sc3c(c2c(=O)n1-c1ccccc1)CCC(C)C3)c1ccc(Cl)cc1 (stereo not given),22.2% (inactive)
12,COc1ccc(NC(=O)[C@H](C)N)cc1C(=O)Nc1cccc(-c2cc(=O)c3c(OC)c(OC)c(OC)cc3o2)c1,82% (inactive)
13,CC[C@H](C)[C@H]1NC(=O)[C@@H]([C@H](O)C(C)C)NC(=O)[C@@H](C)N(C)C(=O)[C@H](C)N(C)C(=O)[C@H](CC(C)C)NC(=O)[C@H](CC(C)C)N(C)C(=O)[C@H](C)N(C)C1=O,1.44% (active)
14,IP(CCCSc1n(Cc2ccc3ccccc3c2)c(-c2ccccc2)c(-c2ccccc2)[n+]1Cc1ccc2ccccc2c1)(c1ccccc1)(c1ccccc1)c1ccccc1,8.1% (active)
15,N/C(=N\OC(=O)CSc1nc2ccccc2s1)c1ccc(Cl)cc1,95% (inactive)
16,CC(=O)NC(C)(C)C(=O)N[C@@H](C)C(=O)NC(C)(C)C(=O)N[C@@H](C)C(=O)NC(C)(C)C(=O)N[C@@H](C)C(=O)N[C@@H](CCC(N)=O)C(=O)NC(C)(C)C(=O)N[C@H](C(=O)NC(C)(C)C(=O)NCC(=O)N[C@@H](CC(C)C)C(=O)NC(C)(C)C(=O)N1CCC[C@H]1C(=O)N[C@H](C(=O)NC(C)(C)C(=O)NC(C)(C)C(=O)N[C@@H](CCC(N)=O)C(=O)N[C@@H](CCC(N)=O)C(=O)N[C@H](CO)CC1CCCCC1)C(C)C)C(C)C,6.15% [5 µM] (active)
17,CCOC(=O)C1=C(C)Nc2nnc(Nc3ccccc3)n2C1c1ccccc1 (stereo not given),79.2% (inactive)
18,COc1cc(OC)c(S(N)(=O)=O)cc1C(=O)/C=C/c1ccccc1,25.8% (inactive)
19,CCOC(=O)/C(F)=C/C1CC1C1CCCCC1 (stereo not given),103% (inactive)
